PI4K2A inh: PI4K2A (human) kinase inhibition. Q9BTU6. purified PI4K2A, ADP-Glo luminescence, 1 h; active compounds read low. activity change, negative = inhibition, % at 76.9 µM. 420,000 compounds, 0.13% hits. AID 1346378; in the data active = activity change below about -50%; inconclusive = mostly about -30% to -49%
Target sequence (Q9BTU6 whole entry, looked up): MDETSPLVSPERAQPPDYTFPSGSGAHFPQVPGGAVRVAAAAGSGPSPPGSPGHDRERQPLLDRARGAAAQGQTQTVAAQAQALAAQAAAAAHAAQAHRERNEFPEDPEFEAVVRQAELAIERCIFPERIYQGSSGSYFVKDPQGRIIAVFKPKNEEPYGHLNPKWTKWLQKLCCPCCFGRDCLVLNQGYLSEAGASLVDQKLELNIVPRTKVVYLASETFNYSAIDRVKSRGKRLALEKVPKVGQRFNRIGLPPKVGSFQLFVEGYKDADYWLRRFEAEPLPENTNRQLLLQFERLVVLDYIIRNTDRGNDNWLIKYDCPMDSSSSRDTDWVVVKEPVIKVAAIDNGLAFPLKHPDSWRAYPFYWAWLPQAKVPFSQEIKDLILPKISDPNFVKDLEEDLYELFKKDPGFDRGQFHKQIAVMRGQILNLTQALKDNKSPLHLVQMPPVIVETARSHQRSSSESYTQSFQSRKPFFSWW
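PI4K2A activity was measured by ADP-Glo luminescence: enzyme (4 ug/mL stock) and phosphatidylinositol (1.2 mM stock) in Tris pH 7.5/MgCl2/EGTA/Triton X-100 buffer were reacted with ATP (300 microM stock) for one hour at ambient temperature.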
rTrxR1 inhibitor: blocks rat thioredoxin reductase 1; 390,000 compounds, 1% hits; Potency, µM (titrated, usually from 114 µM), most hits filed as inhibitors; recombinant rTrxR1, NADPH fluorescence consumption, selenite substrate; O89049; AID 588453; also: nearly all actives have a fitted effect of over 65% in size
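Rat TrxR1 (90 nM in the dispensed reagent) was pre-reduced with 400 uM NADPH for 5 min at room temperature, then incubated with compound for 15 min. After 400 uM selenite was added, NADPH fluorescence (Ex 340/Em 450 nm) was followed for 8 min.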
GALK inhibitor: inhibitors of human galactokinase; P51570; Purified GALK, Kinase-Glo residual ATP luminescence; Potency, µM (highest dose often 57.5 µM), most hits filed as inhibitors; 270,000 compounds, 0.007% hits
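Luminescence from leftover ATP (Ultra-Glo luciferase/luciferin) served as read-out after a 1 h room-temperature reaction of 5 nM GALK with 35 uM ATP and 100 uM galactose.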
TrxR1 substrate: substrates of rat thioredoxin reductase 1. O89049. 390,000 compounds, 0.01% hits. Potency, µM (titrated, usually from 114 µM). purified TrxR1 substrate turnover, NADPH consumption readout. AID 588456; also: nearly all actives have a fitted effect of over 50% in size
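Rat TrxR1, dispensed at 90 nM, was prereduced with 400 uM NADPH (final) for 5 min at ~22 deg C, then incubated with compound 15 min before 400 uM selenite. A first-read NADPH fluorescence drop versus no-compound background flagged substrates.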
A number is an active result; n = inactive; u = inconclusive; x = not tested or not shown; [ ] = another dose, or the depositor's remark. Hits are enriched below; roughly 1.1% of the tested compounds scored in any of these assays. Unless noted, calls follow the shape of the dose curve; as a rule, active = well fitted curve in the direction sought with a large enough effect; inconclusive = small, poorly fitted or top-dose-only effect, or another doubt; inactive = no such curve, though single readings can be large; an effect the other way counts as inactive or inconclusive.

SMILES	PI4K2A inh	rTrxR1 inhibitor	GALK inhibitor	TrxR1 substrate
Cc1ccc(C)n1-c1ccc(C(=O)NN)cc1	-81.6	n	n	n
Cc1cccc2cc3c(nc12)SC(=NCC1CCCO1)N(Cc1ccco1)C3 (stereo not given)	n	3.5µM	n	n
Clc1ccccc1Cn1c(/C=C/c2ccco2)nc2ccccc21	n	50µM	n	n
COC(=O)c1ccc(-c2nc3ccccc3[nH]2)cc1	n	56µM	n	n
O=C(/C=C/c1ccc(O)cc1)c1ccccc1	-75	n	n	n
CCCCCCCCCCCCCCCC[n+]1ccc(CC(O)c2c(C)[nH]c3ccccc23)c2ccccc21 (stereo not given)	x	n	x	n
CN(C)CCCN(C(=O)CCS(=O)(=O)c1ccccc1)c1nc2cc3c(cc2s1)OCO3	n	6.31µM	n	n
Cc1ccc(C(c2c(O)nc3n(c2=O)CCS3)c2c(O)nc3n(c2=O)CCS3)cc1	-52	2.8µM	n	n
NC(=O)NS(=O)(=O)c1ccc(Cl)cc1	n	x	x	x
COc1cccc(C(=O)Nc2cccc(C(=O)OCc3cc(=O)n4nc(C5CC5)sc4n3)c2)c1	n	n	x	n
Cc1ccc(S(=O)(=O)NCCC(=O)Oc2ccc3ccc(=O)oc3c2)cc1	n	56.2µM	n	n
Cc1cccnc1NC(=S)NC(=O)c1cncc(Br)c1	n	32µM	n	n
CC(C)(C)n1ncc2c(=O)n(Cc3cccc(Oc4ccccc4)c3)cnc21	x	n	x	n
O=S(=O)(c1ccc2nnn(O)c2c1)N1CCOCC1	n	56µM	x	n
O=S1(=O)Nc2c(ccc3cccnc23)-c2ccccc21	n	n	n	n
CC(=O)Oc1ccc(C(=O)[C@H]2[C@H]3C(=O)N(c4ccccc4)C(=O)[C@H]3[C@@H]3C=CC=NN32)cc1	n	11µM	n	n
O=C(C1=C(O)C(=O)N(CCN2CCOCC2)C1c1cccs1)c1cc2ccccc2o1 (stereo not given)	n	56.2µM	x	n
O=C(Cc1ccccc1)N(Cc1cccnc1)c1nc2c(F)cccc2s1	n	n	x	n
CCOc1ccccc1NC(=O)CSc1nc2c(oc3ccccc32)c(=O)n1-c1ccc(F)cc1	n	n	x	n
O=c1c(C(c2ccc(O)cc2)c2c(O)nc3n(c2=O)CCS3)c(O)nc2n1CCS2	u	3.2µM	n	n
CC(C)(C)n1ncc2c(=O)n(Cc3ccc(C#N)c(F)c3)cnc21	x	n	x	n
COc1ccc(NC(=O)Cn2c(=O)n(Cc3ccccc3OC)c(=O)c3cccnc32)cc1Cl	n	n	x	n
O=C(Nc1ccc2nc(-c3ccco3)c(-c3ccco3)nc2c1)N1CCCC1	x	u	x	n
CC(=O)c1cccc(NC(=S)NC(=O)c2ccccc2)c1	n	35µM	n	n
CCOc1ccccc1-c1nc(CN2CCN(C(=O)c3ccco3)CC2)c(C)o1	n	u	n	n
SMILES	PI4K2A inh	rTrxR1 inhibitor	GALK inhibitor	TrxR1 substrate
CCc1ccc(-n2c(SCc3ccccc3C)nc3[nH]ncc3c2=O)cc1	n	n	x	n
Cc1cccc(NC(=S)NC(=O)/C=C/c2ccco2)c1	n	22µM	n	n
COC(=O)[C@]12C[C@H](CC(=O)NCCCN3CCCC3=O)C(=O)N(Cc3ccco3)C1=C[C@H](COCc1ccccc1)O[C@@H]2C	n	x	x	x
BrC(=C\c1ccccc1)/C=N/Nc1ccc2nncn2n1	n	18µM	x	n
CCOC(=O)c1[nH]c(C)c(CCC(=O)N2CCN(c3ccc(Cl)cc3)CC2)c1C	n	n	x	n
CSc1cccc(NC(=O)/C=C/c2ccco2)c1	n	14µM	n	n
Cc1ccc(C)n1-c1ccc(C(=O)NCc2ccncc2)cc1	n	44.7µM	n	n
CCN1C(=O)CC(Sc2ccccc2C(=O)O)C1=O (stereo not given)	n	n	n	n
CCN1CCc2nc(SCC(=O)Nc3ccc(OC)cc3)c(C#N)cc2C1	n	18µM	n	n
Brc1ccc(-c2nn3c(-c4ccco4)nnc3s2)o1	n	28µM	n	n
O=C(NC(=S)Nc1ccc(N2CCOCC2)cc1)c1cccc(Cl)c1Cl	n	u	n	n
O=C(CN1CCC(NC(=O)NC2CCCC2)CC1)Nc1ccc2c(c1)OCCO2	n	x	x	x
Cc1ccc(S(=O)(=O)N[C@H](C(=O)Oc2ccc3c(C(F)(F)F)cc(=O)oc3c2)c2ccccc2)cc1	n	n	n	n
O=C(COC(=O)c1cc(Cl)ccc1[N+](=O)[O-])NC1CC1	n	n	x	n
O=C(NC(=S)Nc1ccccn1)c1cncc(Br)c1	n	n	n	n
CCOP(=O)(OCC)C(C#N)=C1SCN(c2ccc(Cl)cc2)CS1	n	13µM	n	n
CCOC(=O)c1c(-c2ccc(C)o2)csc1NC(=O)CSc1nnc(C)s1	n	8.9µM	n	n
Cc1nonc1C(=O)N/N=C/c1ccc(O)c(O)c1	-62	n	n	n
Cc1cccc2c(C(O)c3c[nH]c4c(C)cccc34)c[nH]c12	x	n	x	n
COc1ccc(NC(=O)c2cc(-c3ccco3)nc3ccccc23)cn1	u	18µM	x	n
CCOC(=O)c1c(-c2ccc(C)o2)csc1NC(=O)CSc1nnnn1-c1ccccc1	n	2.8µM	n	n
O=C1CCC(=O)N1c1nc2n(n1)C(c1ccccc1)C=C(c1ccc(Br)cc1)N2 (stereo not given)	n	71µM	n	n
C1=C(c2ccccc2)Nc2ncnn2C1c1ccccc1 (stereo not given)	n	32µM	x	n
COc1ccc(-n2c(/C=C/c3cccc4ccccc34)nc3ccccc3c2=O)cc1Cl	n	n	x	n
O=C(C[n+]1c(Cl)cc(Cl)c2ccccc21)c1ccccc1	x	71µM	x	n
SMILES	PI4K2A inh	rTrxR1 inhibitor	GALK inhibitor	TrxR1 substrate
N/C(=N\N=C\c1ccc(Cl)cc1)N/N=C/c1ccc(Cl)cc1	n	x	x	x
O=[N+]([O-])/C=C/c1c(OCc2ccccc2)ccc2ccccc12	x	x	n	x
Cc1ccc(S(=O)(=O)CS(=O)(=O)c2ccc(C)cc2)cc1	n	n[11.4 µM]	x	n[11.4 µM]
CCCCN(Cc1ccccc1)C(=O)CN(C)S(=O)(=O)c1ccc2c(c1)c(=O)n(C)c(=O)n2C	n	n	x	n
CCCCN(CCCC)Cc1cc2ccccc2c2c1COC2	-81	n	n	n
COc1ccccc1C(CCN(Cc1cccs1)C(C)=O)c1ccco1 (stereo not given)	n	45µM	n	n
CCc1cc2cc(OC)c(OC)cc2c(Cc2ccccc2)n1	n	x	x	x
c1ccc(N=Nc2ccc(C3=NCCO3)cc2)cc1	-51	x	x	x
Clc1ccc(-c2ccc(-c3nn4c(-c5ccco5)nnc4s3)o2)cc1	n	u	x	n
S=c1[nH]nc(-c2n[nH]c3c2CCC3)n1N=Cc1c[nH]c2ccccc12	n	x	x	x
O=C(CCN1C(=O)c2ccccc2C1=O)Nc1sc2c(c1C(=O)NCc1ccco1)CCCC2	n	20µM	n	n
C[C@H]1CN([C@@H](C)CO)C(=O)c2cccc(NC(=O)c3ccncc3)c2O[C@H]1CN(C)C(=O)Nc1ccccc1	n	56µM	x	n
